In PubChem BioAssay AID1259324 (C. David Weaver Laboratory, Vanderbilt University, 2017):
The whole screen tested about 34,000 compounds, of which fewer than 10 were called active.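 The calls were made as follows: active = primary screen hit, no activity in plain HEK293 cells, and in GIRK2-only cells above 5% efficacy rising with concentration; inactive = the rest, including fluorescent compounds.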 Not all results are given here.

These compounds were tested against G protein-activated inward rectifier potassium channel 2 (Homo sapiens) (UniProt P48051) (assay: activators of NPY4-receptor-primed GIRK2 channels, summary, cell-based, HEK293, thallium flux (AID 1259324)). Settings: HEK293 GIRK2/NPY4 cells, thallium flux fluorescence.
Sequence of G protein-activated inward rectifier potassium channel 2 (Homo sapiens) (P48051 whole entry, looked up): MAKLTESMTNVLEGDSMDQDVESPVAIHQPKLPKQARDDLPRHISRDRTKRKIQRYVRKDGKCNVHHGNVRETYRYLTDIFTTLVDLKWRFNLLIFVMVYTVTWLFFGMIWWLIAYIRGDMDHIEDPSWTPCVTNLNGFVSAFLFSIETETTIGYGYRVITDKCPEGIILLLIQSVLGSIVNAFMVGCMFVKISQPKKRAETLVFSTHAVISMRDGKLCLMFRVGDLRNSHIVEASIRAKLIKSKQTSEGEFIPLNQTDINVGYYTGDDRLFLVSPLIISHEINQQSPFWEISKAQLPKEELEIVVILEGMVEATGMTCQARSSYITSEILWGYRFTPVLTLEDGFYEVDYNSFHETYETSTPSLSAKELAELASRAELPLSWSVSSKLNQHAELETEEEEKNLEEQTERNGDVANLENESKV

outcome, inactive:
COc1ccc(CCNC(=O)Nc2cc(N3CCCS3(=O)=O)ccc2C)cc1, COc1ccccc1C1(CNC(=O)Cc2ccc(F)cc2)CCOCC1, Cc1cc(C(=O)Nc2nc(-c3cccs3)cs2)on1 inactive; active, COc1ccc(NC(=O)Cn2cc(OC)c(=O)cc2CSc2nccc(C)n2)cc1, O=C(c1cccs1)N1CCc2ccc(NS(=O)(=O)Cc3cccc(Cl)c3)cc21, O=C(NCCC1=CCCCC1)C(=O)NCc1nc(-c2ccccc2)no1, O=C(Cc1ccc(-c2ccccc2)cc1)NCC1CCN(Cc2ccco2)CC1, O=C(C1CCCCC1)N(CCN1CCOCC1)c1nc2c(Cl)cccc2s1, COc1ccc(C)cc1S(=O)(=O)NCC(c1ccc(F)cc1)N1CCN(C)CC1 (stereo not drawn), O=C(NCC(O)c1ccc(C(F)(F)F)cc1)C1(c2cccs2)CCCC1 (stereo not drawn), CCOc1ccc(NC(=O)NCCCn2nc(-c3ccncc3)ccc2=O)cc1 inactive; active, Cc1c(C(=O)NCc2ccccc2Cl)nnn1-c1ccc(F)cc1, O=C(C1CC=CCC1)N1CCN(CCn2ccnc2)CC1 (stereo not drawn), COc1coc(C(=O)Nc2ccc(C(N)=O)cc2)cc1=O, COc1ccc(NC(=O)N2CCN(c3cc(OC)nc(OC)n3)CC2)cc1, O=C(CCCS(=O)(=O)c1ccccc1)Nc1nc2c(F)cccc2s1, CCC(=O)Nc1ccc(SCC(=O)NCC2CCCO2)nn1 (stereo not drawn), O=C(Cc1cc(-c2ccc(F)cc2)on1)N1CCc2ccccc21, CCOC(=O)N1CCN(C(c2ccccc2F)c2sc3nc(CC)nn3c2O)CC1 (stereo not drawn), Cn1c(=O)c2cc(C(=O)NC3CCCCCC3)sc2n(C)c1=O, Cc1ccc(-n2ccnc2N2CCN(C(=O)c3cccs3)CC2)cc1, CC(C)(C)C(=O)N1CCc2ccc(NS(=O)(=O)c3ccc(Cl)s3)cc21, Cc1cccc(NC(=O)c2cc(-c3ccco3)nc3c2c(C)nn3C2CCS(=O)(=O)C2)c1 (stereo not drawn), COC(=O)c1c2c(nc3c1c(-c1ccccc1)nn3C1CCS(=O)(=O)C1)CCC2 (stereo not drawn), COc1ccc(Cl)cc1C(=O)NCCNc1cc(-n2ccnc2C)ncn1, CCOc1ccc(-c2cc(=O)n(CC(=O)Nc3ccccc3F)cn2)cc1, CCOc1ccc2ccccc2c1C(=O)N1CCN(c2ncnc3c2nnn3C)CC1, COc1ccccc1CCNC(=O)Cc1csc(NC(=O)C2CCC(=O)N2)n1 (stereo not drawn)
